The text below walks through data of PubChem BioAssay (NCATS).

The target in assay [1] is Cytochrome P450 2D6 (Homo sapiens) (UniProt P10635). The assay is described as follows: Cytochrome P450 family 2 subfamily D member 6 (CYP2D6) small molecule antagonists: luciferase biochemical (cell-free) qHTS assay (AID 1645840; active = well fitted curve in the direction sought with a large enough effect in the repeat runs; an effect the other way counts as inactive or inconclusive; also: nearly all actives have a fitted effect of over 55% in size; also: potency is read from the fitted curve at half-maximal effect; as to activity change, negative = inhibition: % is scaled to controls: 0 for no effect and ±100 for the full control effect). In short, it runs like this:
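P450-Glo CYP2D6 system: proluciferin substrate converted by enzyme to luciferin, read by luminescence proportional to activity. Enzyme-substrate mix with compound 10 min at room temperature, then NADPH regeneration 1 h before detection reagent.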
In general terms: Quantitative high-throughput screening tests each substance at several concentrations.

Assay [2] has as its target Cytochrome P450 2C9 (Homo sapiens) (UniProt P11712). The assay is described as follows: Cytochrome P450 family 2 subfamily C member 9 (CYP2C9) small molecule antagonists: luciferase biochemical (cell-free) qHTS assay (AID 1645842; active = well fitted curve in the direction sought with a large enough effect in the repeat runs; an effect the other way counts as inactive or inconclusive; also: nearly all actives have a fitted effect of over 55% in size; also: potency is read from the fitted curve at half-maximal effect; as to activity change, negative = inhibition: % is scaled to controls: 0 for no effect and ±100 for the full control effect). Put shortly: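 P450-Glo CYP2C9 system: proluciferin substrate with enzyme in mix containing 0.4% BSA, 10 min at room temperature, then NADPH regeneration solution added and incubated 1 h at 37C. Detection reagent stopped reaction; luminescence read after 20 min as RLU.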

Assay [3] can be described thus: Primary qHTS for inhibitors of nuclear receptor binding SET domain protein 2 (NSD2) in an isogenic RCH-ACV NSD2 p.E1099K mutant (9B) (AID 1645876). Also: nearly all actives have a fitted effect of over 70% in size. Also: potency is read from the fitted curve at half-maximal effect.
The nature of assay [4]: Primary qHTS for inhibitors of nuclear receptor binding SET domain protein 2 (NSD2) in an RCH-ACV wild type WT cells (2C) (AID 1645877). Also: nearly all actives have a fitted effect of over 70% in size. Also: potency is read from the fitted curve at half-maximal effect.
The subject of another assay is KB-3-1. Put plainly: Cytotoxic Profiling of Annotated Libraries Using Quantitative High-Throughput Screening (AID 1296008). Also: nearly all actives have a fitted effect of over 60% in size. Also: potency is read from the fitted curve at half-maximal effect. As to max response: % is scaled to controls: 0 for no effect and ±100 for the full control effect. The conditions noted are these: Five cell lines viability, CellTiter-Glo ATP luminescence, 48-72 h; max response: stronger effect = lower value. Put shortly:
(§1)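 Cells exposed to compounds for 48 or 72 hr at 37 degrees Celsius. Viability read as ATP-coupled luminescence with CellTiter-Glo after 10 min at room temperature.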
(In general: In ATP-based viability assays light output follows the ATP content of the culture.)

The test system of the next assay is HeLa. Put plainly: Primary qHTS to identify gynecologic anti-cancer compounds using libraries of approved drugs and bioactive compounds (AID 1345084). Also: nearly all actives have a fitted effect of over 55% in size. Also: potency is read from the fitted curve at half-maximal effect. The conditions noted are these: Gynecologic cancer cell panel viability, ATPlite luminescence, 48 h; series mostly up to 57.5 µM. Put shortly: (§2)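 Luminescence from the ATPlite ATP-monitoring reagent indicates viable cell number; lower signal means cytotoxicity. Cells received compound 16 h after seeding and were exposed for 48 h across five concentrations.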

Another assay concerns SKOV3. The description is as above. As to conditions: Gynecologic cancer cell panel viability, ATPlite luminescence, 48 h; series mostly up to 57.5 µM. In short, it runs like this:
as §2

Assay [5] deals with Zika virus NS2B-NS3 protease (unlinked complex). The assay is described as follows: Primary screen GU Rhodamine qHTS for Zika virus inhibitors: Unlinked NS2B-NS3 protease assay (AID 1347159). Also: % is scaled to controls: 0 for no effect and ±100 for the full control effect; nearly all actives have a fitted effect of over 60% in size. Put shortly:
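Percent inhibition came from the 15-min rise in Rhodamine110 fluorescence (1.5 microM substrate, ~15% conversion), normalized to no-inhibitor and no-enzyme wells and Hill-fitted. Unlinked protease, 25 nM, pH 8.0 Tris buffer; compounds up to 114 microM, 15-min preincubation.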

In the next assay the test system is HEK293. The assay is described as follows: Cytotoxic Profiling of Annotated Libraries Using Quantitative High-Throughput Screening (AID 1296008). Also: nearly all actives have a fitted effect of over 60% in size. Also: potency is read from the fitted curve at half-maximal effect. As to max response: % is scaled to controls: 0 for no effect and ±100 for the full control effect. The conditions noted are these: Five cell lines viability, CellTiter-Glo ATP luminescence, 48-72 h; max response: stronger effect = lower value. In short, it runs like this:
as §1

Assay [6] is described as follows: P-glycoprotein substrates identified in KB-3-1 adenocarcinoma cell line, qHTS therapeutic library screen (AID 1346986). Also: nearly all actives have a fitted effect of over 60% in size. In short, it runs like this: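 In 1536-well format, 500 cells/well received pinned compound titrations and were incubated 72 h, 5% CO2. Viability was read by CellTiter-Glo; cytotoxic if AC50 < 10 uM and efficacy >50%.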
A further assay deals with HACAT. The assay is described as follows: qHTS assay to identify novel small-molecules to repurpose for Merkel cell carcinoma treatment (AID 1296009). Also: nearly all actives have a fitted effect of over 60% in size. The conditions noted are these: MCC and control cell lines, CellTiter-Glo viability, 72 h; at 44.8 µM (top of the series) unless noted. In short, it runs like this:
(§3)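 Dose-response viability screen; 72 hr exposure at 37 degree celsius; CellTiter-Glo added, 10 min room temperature, luminescence read; RLUs scaled between no-cell and DMSO wells.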

The test system of a further assay is NIH3T3. The assay is described as above. The conditions noted are these: MCC and control cell lines, CellTiter-Glo viability, 72 h; at 44.8 µM (top of the series) unless noted. Put shortly: as §3
The nature of assay [7]: P-glycoprotein substrates identified in KB-8-5-11 adenocarcinoma cell line, qHTS therapeutic library screen (AID 1346987). Also: nearly all actives have a fitted effect of over 65% in size. Also: potency is read from the fitted curve at half-maximal effect. In short, it runs like this: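 Compounds are pinned in dose-response onto KB-8-5-11 cells (500 cells/well, colchicine-free medium) and left 72 h at 37 degree C. CellTiter-Glo luminescence then yields AC50 values.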
The nature of assay [8]: qHTS drug screen for cell cycle checkpoint inhibitors in PARPi-resistant BRCA-mutant ovarian cancer cell lines. (AID 1963452; calls by dose curve). The conditions noted are these: PEO1/OlaR viability, CellTiter-Glo luminescence, 96 h, stronger effect = lower value. In short, it runs like this:
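PEO1, PEO4 and PEO1/OlaR ovarian cancer cells, 600 per well, exposed 96 h at 37C to a dilution series. Viability read by CellTiter-Glo luminescence, normalized to DMSO and empty wells; activity summarized as Z-AUC.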

The target in assay [9] is Catechol O-methyltransferase (Homo sapiens) (UniProt P21964). Put plainly: Confirmatory Screen for Target Class Profiling of Small Molecule Inhibitors of Methyltransferases (AID 1745852). The conditions noted are these: MTase-Glo luminescence, SAH detection, recombinant enzyme; measured here: COMT max response; stronger effect = lower value.
The target in assay [10] is Guanidinoacetate N-methyltransferase (Homo sapiens) (UniProt Q14353). The description is as above. The conditions noted are these: activity change, negative = inhibition: at 57.3 µM (top of the series) unless noted.
Assay [11] addresses Nicotinamide N-methyltransferase (Homo sapiens) (UniProt P40261). The assay is described as above. As to conditions: MTase-Glo luminescence, SAH detection, recombinant enzyme; measured here: NNMT max response; stronger effect = lower value.
In assay [12] the target is Phenylethanolamine N-methyltransferase (Homo sapiens) (UniProt P11086). Described as above. The conditions noted are these: MTase-Glo luminescence, SAH detection, recombinant enzyme; measured here: PNMT max response; stronger effect = lower value.

Records with an inconclusive call do not appear. Activity calls are given as the source filed them. Unless noted, calls follow the shape of the dose curve; as a rule, active = well fitted curve in the direction sought with a large enough effect; inconclusive = small, poorly fitted or top-dose-only effect, or another doubt; inactive = no such curve, though single readings can be large; an effect the other way counts as inactive or inconclusive.

Chain of Cytochrome P450 2D6 (Homo sapiens) (P10635 whole entry, looked up): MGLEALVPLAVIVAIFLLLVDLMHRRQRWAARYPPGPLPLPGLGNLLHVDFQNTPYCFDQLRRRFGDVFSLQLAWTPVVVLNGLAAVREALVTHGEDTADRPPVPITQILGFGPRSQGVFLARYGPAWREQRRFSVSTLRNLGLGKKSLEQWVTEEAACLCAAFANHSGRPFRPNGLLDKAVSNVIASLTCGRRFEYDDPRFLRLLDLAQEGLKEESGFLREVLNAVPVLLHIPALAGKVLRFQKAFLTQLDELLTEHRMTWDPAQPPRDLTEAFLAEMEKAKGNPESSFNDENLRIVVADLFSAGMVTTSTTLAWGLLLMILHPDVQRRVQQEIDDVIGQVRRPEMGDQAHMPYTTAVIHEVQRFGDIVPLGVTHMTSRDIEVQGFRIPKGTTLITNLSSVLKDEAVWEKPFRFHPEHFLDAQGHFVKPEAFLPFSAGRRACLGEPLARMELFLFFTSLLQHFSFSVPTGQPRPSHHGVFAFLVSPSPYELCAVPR
Chain of Cytochrome P450 2C9 (Homo sapiens) (P11712 whole entry, looked up): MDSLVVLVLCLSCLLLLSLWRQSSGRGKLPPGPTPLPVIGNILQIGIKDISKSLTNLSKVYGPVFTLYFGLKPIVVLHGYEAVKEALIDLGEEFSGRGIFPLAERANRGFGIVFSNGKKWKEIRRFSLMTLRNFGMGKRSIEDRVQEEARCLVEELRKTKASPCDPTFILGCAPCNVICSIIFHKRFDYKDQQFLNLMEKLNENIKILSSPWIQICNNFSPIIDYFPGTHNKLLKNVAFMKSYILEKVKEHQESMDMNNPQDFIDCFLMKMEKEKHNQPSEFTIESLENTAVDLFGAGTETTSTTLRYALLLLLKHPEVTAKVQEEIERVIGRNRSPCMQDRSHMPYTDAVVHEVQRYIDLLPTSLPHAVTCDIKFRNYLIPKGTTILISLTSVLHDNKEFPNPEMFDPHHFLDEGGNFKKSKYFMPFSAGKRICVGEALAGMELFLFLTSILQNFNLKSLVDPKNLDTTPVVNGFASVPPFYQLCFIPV
Chain of Catechol O-methyltransferase (Homo sapiens) (P21964 whole entry, looked up): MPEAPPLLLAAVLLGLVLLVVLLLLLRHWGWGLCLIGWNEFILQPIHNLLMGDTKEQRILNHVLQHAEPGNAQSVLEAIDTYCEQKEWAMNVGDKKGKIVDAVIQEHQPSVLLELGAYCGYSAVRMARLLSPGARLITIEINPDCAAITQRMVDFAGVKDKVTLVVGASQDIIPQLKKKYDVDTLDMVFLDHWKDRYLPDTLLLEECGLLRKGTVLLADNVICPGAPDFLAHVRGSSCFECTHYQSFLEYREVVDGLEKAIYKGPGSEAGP
Chain of Nicotinamide N-methyltransferase (Homo sapiens) (P40261 whole entry, looked up): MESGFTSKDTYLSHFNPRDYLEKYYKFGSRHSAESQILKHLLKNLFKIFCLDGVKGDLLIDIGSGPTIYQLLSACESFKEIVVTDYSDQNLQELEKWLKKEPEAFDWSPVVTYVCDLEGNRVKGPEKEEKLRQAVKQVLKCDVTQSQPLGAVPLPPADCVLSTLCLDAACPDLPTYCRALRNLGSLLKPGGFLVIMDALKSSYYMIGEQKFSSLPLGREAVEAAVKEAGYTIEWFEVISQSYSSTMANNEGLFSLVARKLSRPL
Chain of Phenylethanolamine N-methyltransferase (Homo sapiens) (P11086 whole entry, looked up): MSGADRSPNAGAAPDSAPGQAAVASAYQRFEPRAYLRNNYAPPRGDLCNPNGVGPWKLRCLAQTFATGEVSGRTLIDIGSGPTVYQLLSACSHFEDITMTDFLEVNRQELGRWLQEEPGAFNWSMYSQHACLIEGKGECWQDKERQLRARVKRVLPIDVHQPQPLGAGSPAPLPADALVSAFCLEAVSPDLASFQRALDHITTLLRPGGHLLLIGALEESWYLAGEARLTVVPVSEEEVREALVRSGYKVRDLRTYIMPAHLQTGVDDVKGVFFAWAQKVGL

As to `N#Cc1ccccc1-c1cc(-c2ccccn2)cn(-c2ccccc2)c1=O`, the Potency entry (in assay [1]; in [3]; in [4]; with HeLa; with SKOV3) was “inactive” each time. Also, the Potency in [2] is 13.5 µM (active). In addition, the max response with KB-3-1 is -4.86% (inactive).
Regarding `C[C@H]1CN(Cc2ccc(CC(=O)N3CCC(Nc4cccc(F)c4)CC3)cc2)CCN1`, the Potency result (in assay [5]; in assay [2]; with HeLa; in the assay with SKOV3) was “inactive” each time. Also, the Potency in assay [1] was 12 µM (active); with HEK293, 18.4 µM (active). Moreover, in the assay with KB-3-1, the max response was -18.3% (inactive).
Consider `C/C=C(\C)C(=O)O[C@@H]1[C@@H](C)[C@]2(O)C3C=C(C)C(=O)[C@@]3(O)CC(CO)=C[C@H]2C2C(C)(C)[C@@]21OC(=O)C(C)CC` (some centres undefined), for which the Potency result (in assay [6]; in assay [5]; with HeLa; in the assay on SKOV3) was “inactive” throughout. The outcome in the assay with KB-3-1 is “inactive”. For the same molecule, the outcome in the assay on HACAT and in the assay with NIH3T3 was “inactive [at 17.4 µM]” each time.
`CC(C)C(=O)O[C@H]1[C@@H]2[C@H](C)C(=O)O[C@@H]2C[C@@H](C)[C@@H]2C=CC(=O)[C@]21C`: the Potency was 16.1 µM (active) in assay [7], 3.58 µM (active) in [3] and 9.04 µM (active) in the assay with HEK293. The Potency result in assay [5] is “inactive”.
As to `Cc1cccc(NC(=O)c2ccc(C(F)(F)F)cc2C(=O)O)n1`, the Potency result in [6], in [7], in [5] and in assay [3] was “inactive” throughout. The outcome in the assay with KB-3-1 and in the assay on HACAT was “inactive” each time.
With `CC1CCCCCC(=O)c2c(O)cc(O)cc2CC(=O)O1` (centres undefined), the Potency result (in assay [7]; in assay [5]; in the assay with HeLa; in the assay on SKOV3) was “inactive” in each case. The max response with KB-3-1 is -18.6% (inactive). Further, the outcome with HACAT was “inactive”.
For the molecule `CC(C)(O)/C=C/C(=O)[C@](C)(O)[C@H]1[C@H](O)C[C@@]2(C)[C@@H]3CC=C4[C@@H](C[C@H](O)C(=O)C4(C)C)[C@]3(C)C(=O)C[C@]12C`, the Potency in assay [7] is 0.448 µM (active); in assay [3] it was 0.252 µM (active); in assay [4], 142 nM (active); in the assay with HEK293, 0.709 µM (active); in the assay with KB-3-1 it was 448 nM (active); with HeLa, 2.51 µM (active). Besides, in the assay on SKOV3, the Potency was 794 nM (active). Also, the Potency entry in assay [5] is “inactive”.
In the case of `Cc1sc2c(c1C)C(c1ccc(Cl)cc1)=N[C@@H](CC(=O)Nc1ccc(O)cc1)c1nnc(C)n1-2`, the Potency in assay [3] is 0.0615 µM (active); in assay [4], 69 nM (active); in the assay with HEK293 it was 0.39 µM (active); in the assay on SKOV3 it was 562 nM (active). Moreover, the Z-AUC in assay [8] is -0.583 (inactive); in assay [8] (measured here: PEO1 parental Z-AUC) it was -0.325; in assay [8] (measured here: PEO4 Z-AUC) it was -0.491. Also, the outcome in the assay on HACAT is “inactive [at 9.27 µM]”.
Consider `CC(C)OC(=O)c1ccnc2cc(C(OCCN3CCCCC3)c3ccccc3Cl)sc12` (centres undefined), for which the results for the Potency in [7], in [3] and in assay [4] were 20.6 µM (active), 14.5 µM (active) and 18300 nM (active), respectively. Besides, the Potency result (in assay [5]; with HeLa; in the assay on SKOV3) was “inactive” each time. Besides, the activity in assay [9] is 3.41%; in assay [11], -30.3%; in assay [12] it was -6.38%. Also, in [10], the activity change, negative = inhibition is 8.86%. Moreover, the outcome with HACAT is “inactive”.
